# Screens from PubChem.
# This excerpt belongs to a sample that is enriched for hits.
# L3MBTL1 block: L3MBTL1 (human) inhibition. AlphaScreen L3MBTL1–H3K9me1 peptide binding. Potency, µM (titrated, usually from 57.1 µM), for the others: at the top dose activity, negative = inhibition, actives largely listed as inhibitors. 230,000 compounds, 0.66% hits; note: nearly all actives have a fitted effect of over 60% in size
#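 Displacement of a biotinylated histone H3(1-15) peptide monomethylated at Lys9 (75 nM) from L3MBTL1 (50 nM) was measured by AlphaScreen after a 30 min room-temperature compound incubation; cefsulodin titration served as intraplate control.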
# APE1 inh: blocks human APE1 abasic DNA cleavage | recombinant APE1, TAMRA/BHQ-2 abasic DNA cleavage fluorescence | Potency, µM (doses to about 65.8 µM), for the others: at the top dose activity change, negative = inhibition, actives largely listed as inhibitors | 350,000 compounds, 0.35% hits;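 note: plate controls were vehicle for no effect and reference inhibitor for full effect; nearly all actives have a fitted effect of over 55% in size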
#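 Compound pre-exposure to 0.75 nM APE1, 15 min at ambient temperature. Reaction initiated with 50 nM TAMRA/BHQ-2 THF substrate, read immediately in kinetic mode, 525 nm excitation, 598 nm emission.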
# BLM helicase inh: inhibitors of human Bloom syndrome helicase BLM; P54132; recombinant BLM DNA unwinding, fluorescence dequenching; 350,000 compounds, 0.2% hits; Potency, µM (series often up to 56.1 µM), for inactives: at the highest dose activity change, negative = inhibition, usual class: inhibitors;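 note: plate controls were vehicle for no effect and no enzyme for full effect; nearly all actives have a fitted effect of over 35% in size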
# GoLoco inh red: blocks human Gai1 binding to RGS12 GoLoco peptide, red readout; P63096; Gai1:RGS12 GoLoco peptide FP, rhodamine, 10 min; Potency, µM (titrated, usually from 61.6 µM), for the others: at the highest dose activity, negative = inhibition, hits mostly inhibitors; 230,000 compounds, 0.44% hits; active = well fitted inhibition curve with a large enough effect, not every such curve was filed as active; inactive = no such curve, though single readings can be large or run the other way; note: nearly all actives have a fitted effect of over 30% in size
# RECQ1 inh-1: blocks DNA unwinding by human RECQ1 | 240,000 compounds, 0.54% hits | P46063 | AID 2549 | RECQ1 DNA unwinding, red fluorescence kinetic read | Potency, µM (series often up to 57.3 µM), for the others: at the highest dose activity, negative = inhibition, hits mostly inhibitors;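 note: plate controls were vehicle for no effect and no enzyme for full effect; nearly all actives have a fitted effect of over 30% in size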
#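 RECQ1T1 50 nM; forked duplex (20 bp + 30-nt ss tails) 200 nM, ATP 2 mM final; pH 8.0, 2 mM MgCl2, 2.5 ug/ml poly(dI-dC); 15 min compound preincubation; discontinuous kinetic read over 2 h at RT.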
# KDM4E inh: inhibitors of human JMJD2E histone demethylase; B2RXH2; JMJD2E catalytic domain, FDH-coupled NADH fluorescence (FDH is formaldehyde dehydrogenase); Potency, µM (series often up to 57.1 µM), for inactives: at the top dose activity change, negative = inhibition, most hits filed as inhibitors; 230,000 compounds, 1.6% hits; active = well fitted inhibition curve with a large enough effect, not every such curve was filed as active; inconclusive = small, poorly fitted or top-dose-only effect, or another doubt; inactive = no such curve, though single readings can be large or run the other way;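 note: 0% = wells with enzyme and -100% = buffer wells without enzyme; nearly all actives have a fitted effect of over 50% in size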
# Target sequence (B2RXH2 1-337 limits assumed): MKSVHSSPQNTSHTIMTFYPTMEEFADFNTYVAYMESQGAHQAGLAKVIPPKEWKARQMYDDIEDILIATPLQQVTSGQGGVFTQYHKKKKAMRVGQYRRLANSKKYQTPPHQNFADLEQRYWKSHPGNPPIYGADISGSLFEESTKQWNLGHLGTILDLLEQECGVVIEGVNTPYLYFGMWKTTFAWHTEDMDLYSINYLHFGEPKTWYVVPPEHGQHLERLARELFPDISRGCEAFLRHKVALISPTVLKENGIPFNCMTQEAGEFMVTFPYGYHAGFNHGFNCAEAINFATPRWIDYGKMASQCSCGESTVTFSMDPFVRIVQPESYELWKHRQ
# RECQ1 inh conf: confirmation of human RECQ1 helicase inhibitors. shares compounds with RECQ1 inh-1. RECQ1 helicase DNA unwinding, fluorescence. Potency, µM (highest dose often 229 µM), without a hit: at the highest dose activity change, negative = inhibition, most hits filed as inhibitors. 610 compounds, 28% hits; note: nearly all actives have a fitted effect of over 45% in size
# RECQ1 ADP FP: counter-screen for RECQ1 inhibitors: ADP displacement; shares compounds with RECQ1 inh-1; ADP fluorescence polarization displacement counterscreen; Potency, µM (doses to about 228 µM), for inactives: at the highest dose activity change, negative = inhibition, hits mostly inhibitors; 530 compounds, 27% hits; AID 2711; note: nearly all actives have a fitted effect of over 45% in size
# RECQ1 inh-2: RECQ1 helicase inhibition confirmed, round 2; shares compounds with RECQ1 inh-1; recombinant RECQ1 DNA unwinding, red fluorescence; Potency, µM (top dose mostly 119 µM), for inactives: at the highest dose activity, negative = inhibition, hits mostly inhibitors; 1,100 compounds, 15% hits; note: nearly all actives have a fitted effect of over 50% in size
# The depositor's hits bear a star; i = inactive; ? = inconclusive; nt = no result shown; [ ] = another dose, or the depositor's remark. Unless noted, calls come from the whole dose curve; as a rule, active = well fitted curve in the direction sought with a large enough effect; inconclusive = small, poorly fitted or top-dose-only effect, or another doubt; inactive = no such curve, though single readings can be large; an effect the other way counts as inactive or inconclusive. Unless noted, % is set by controls: 0 for no effect and ±100 for the full control effect; potency is the fitted concentration of half-maximal effect.
SMILES,L3MBTL1 block,APE1 inh,BLM helicase inh,GoLoco inh red,RECQ1 inh-1,KDM4E inh,RECQ1 inh conf,RECQ1 ADP FP,RECQ1 inh-2
Cc1sc(NC(=O)c2ccco2)c(C(c2cccnc2)N2CCN(c3ccc(F)cc3)CC2)c1C (stereo not drawn),-14%,3%,-12%,1%,40µM*,?,nt,nt,?
O=C(/C=C/c1ccccc1F)c1ccoc1,2%,16%,-6%,10%,0.14µM*,-5%,-12%[114 µM],6%[91.9 µM],-20%
CCOC(=O)Cc1cc(=O)c2c(=O)n(-c3ccccc3)[nH]c2[nH]1,?,-8%,-1%,3%,?,-7%,nt,nt,-1%
CC1=C(c2ccc(C)c(C)c2)S(=O)(=O)N=C1N1CCC(C(=O)NCc2ccc(C)o2)CC1,nt,nt,-1%,nt,nt,nt,nt,nt,nt
CS(=O)(=O)N(CC(=O)Nc1ccc(CC#N)cc1)c1ccc(C23CC4CC(CC(C4)C2)C3)cc1,-9%,5%,-13%,5%,7.9µM*,5%,nt,nt,?
COc1ccc(CCNS(=O)(=O)c2ccc(N3CCCCS3(=O)=O)cc2)cc1OC,nt,nt,0%,nt,nt,nt,nt,nt,nt
CCOc1c(OC(C)=O)ccc(/C=C/c2ccc3cccc(OC(C)=O)c3n2)c1[N+](=O)[O-],-10%,-5%,-14%,-13%,32µM*,-8%,nt,nt,-11%
CCOC(=O)c1cc(-c2ccccc2)sc1NC(=O)CN1C(=O)NC(CC)(c2ccc(F)cc2)C1=O (stereo not drawn),nt,1%,-8%,-4%,32µM*,?,nt,nt,-21%
CCOc1ccccc1/C=N/NC(=O)c1cccc(S(=O)(=O)N(CC)CC)c1,-1%,-3%,-6%,0%,-4%,?,nt,nt,nt
O=C1C(=Cc2ccc(Br)o2)C(=O)c2ccccc21,3.2µM*,8.9µM*,-2%,-10%,8.9µM*,-13%,?,nt,nt
COC(=O)c1cc(O)cc(OC)c1Oc1cc(C)cc(O)c1C(=O)O,nt,0.63µM*,8.9µM*,-10%,22µM*,?,nt,nt,5µM*
CCCN(CCO)CCCc1ccccc1,nt,16%,2%,4%,i,?,nt,nt,nt
O=C1C(Cl)=C(N2CCC(C(=O)O)CC2)C(=O)c2ccccc21,-26%,?,-30%,4%,22µM*,-20%,nt,nt,35µM*
CCc1ccccc1NS(=O)(=O)c1ccc2c(c1)CC(=O)N2,nt,nt,-7%,nt,nt,nt,nt,nt,nt
Cc1ccc(/C=C2/SC(=S)N(C3CCCCC3)C2=O)o1,nt,78%,0%,nt,nt,nt,nt,nt,nt
Cc1ccccc1C(=O)Nc1cccc(C(=O)OCc2cc(=O)n3ccsc3n2)c1,nt,nt,-2%,nt,nt,nt,nt,nt,nt
Cc1ccc(-c2csc(NC(=O)C3CCN(S(=O)(=O)c4cccs4)CC3)n2)cc1,0%,-3%,-8%,-3%,-7%,7%,nt,nt,nt
CCN(CC)c1ccc(/C=N/NC(=S)NCc2ccccc2)cc1,-12%,-1%,-8%,5%,7.1µM*,?,-7%[114 µM],7%[91.9 µM],nt
CCC(Oc1ccccc1)C(=O)Nc1cc(-c2ccccc2F)nn1-c1ccccc1 (stereo not drawn),nt,nt,-3%,nt,nt,nt,nt,nt,nt
